Data reported in PubChem BioAssay (NCATS).
“And” between values parts separate entries of the source, which are not always exact repeats. Equal entries are not always repeated. Records with an inconclusive call do not appear. A call without a number means that no potency is given here. Some structures have more than one record in an assay (separate samples or runs), and their calls can disagree. The source made the active and inactive calls. Unless noted, calls come from the whole dose curve; as a rule, active = well fitted curve in the direction sought with a large enough effect; inconclusive = small, poorly fitted or top-dose-only effect, or another doubt; inactive = no such curve, though single readings can be large; an effect the other way counts as inactive or inconclusive.

Columns and labels:
[1] = Primary qHTS for inhibitors of nuclear receptor binding SET domain protein 2 (NSD2) in an isogenic RCH-ACV NSD2 p.E1099K mutant (9B) (AID 1645876); note: nearly all actives have a fitted effect of over 70% in size; note: potency is the fitted concentration of half-maximal effect
[2] = Primary qHTS for inhibitors of nuclear receptor binding SET domain protein 2 (NSD2) in an RCH-ACV wild type WT cells (2C) (AID 1645877); note: nearly all actives have a fitted effect of over 70% in size; note: potency is the fitted concentration of half-maximal effect
[3] = target: Metallo-beta-lactamase type 2 (Klebsiella pneumoniae) (UniProt C7C422); assay: qHTS to identify inhibitors of the New Delhi Metallo-beta-lactamase (NDM): assay validation screen against the NCATS LOPAC Collection (AID 1794843);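 note: nitrocefin turnover by NDM-1 measured as 485 nm absorbance at plateau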
How it was run: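 Nitrocefin hydrolysis (50 uM substrate stock) by NDM-1, 2 nM final, was followed by 485 nm absorbance after compound preincubation; buffer was 50 mM HEPES pH 7.0, 1 uM ZnSO4, 0.01% Tween20.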

[4] = target: Glutathione peroxidase 1 (Homo sapiens) (UniProt P07203); assay: Primary qHTS Assay for Inhibitors of Recombinant Selenoprotein Glutathione Peroxidase 1 (GPX1) (AID 1845191); note: nearly all actives have a fitted effect of over 65% in size; note: potency is the fitted concentration of half-maximal effect
How it was run: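 GR-coupled assay: compounds preincubated 30 min at room temperature with GPX1, then reaction started with CHP; final 10 nM GPX1, 1 mM GSH, 0.5 mM CHP, 0.5 mM NADPH, 100 nM GR, 0.01% BSA, pH 7.5 Tris buffer. NADPH fluorescence (340/450 nm) read at 0 and 15 min.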

[5] = NCATS anti-infectives library activity on HEK293 viability as a counter-qHTS vs the C. elegans viability qHTS (AID 1745854)
How it was run: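 HEK293 cells, 1500 per well, exposed 24 hr at 37C in 5% CO2 to compounds in a 1:5 titration, up to 41.7 uM final. Viability read as CellTiter-Glo luminescence after 10 min at room temperature.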

[6] = target: Phospholipid hydroperoxide glutathione peroxidase GPX4 (Homo sapiens) (UniProt P36969); assay: Primary qHTS Assay for Inhibitors of Recombinant Selenoprotein Glutathione Peroxidase 4 (GPX4) (AID 1845192); note: nearly all actives have a fitted effect of over 65% in size; note: potency is the fitted concentration of half-maximal effect
How it was run: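 GR-coupled assay: recombinant GPX4 preincubated 30 min with compound at room temperature; final 200 nM GPX4, 1 mM GSH, 0.5 mM cumene hydroperoxide, 0.5 mM NADPH, 100 nM GR, 0.01% BSA, pH 7.5 Tris. NADPH fluorescence (340/450 nm) read at 0 and 15 min.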

[7] = target: Catechol O-methyltransferase (Homo sapiens) (UniProt P21964); assay: Confirmatory Screen for Target Class Profiling of Small Molecule Inhibitors of Methyltransferases (AID 1745852); settings: MTase-Glo luminescence, SAH detection, recombinant enzyme; measured here: COMT max response; stronger effect = lower value
[8] = target: Guanidinoacetate N-methyltransferase (Homo sapiens) (UniProt Q14353); assay: as above; settings: MTase-Glo luminescence, SAH detection, recombinant enzyme; activity change, negative = inhibition: at 57.3 µM (top of the series)
[9] = target: Nicotinamide N-methyltransferase (Homo sapiens) (UniProt P40261); assay: as above; settings: MTase-Glo luminescence, SAH detection, recombinant enzyme; measured here: NNMT max response; stronger effect = lower value
[10] = target: Phenylethanolamine N-methyltransferase (Homo sapiens) (UniProt P11086); assay: as above; settings: MTase-Glo luminescence, SAH detection, recombinant enzyme; measured here: PNMT max response; stronger effect = lower value
[11] = NCATS anti-infectives library activity on the primary C. elegans qHTS viability assay (AID 1745855; calls by dose curve); settings: C. elegans worm area imaging, day 7; at 41.8 µM (top of the series)
How it was run: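 Viability is taken from GFP fluorescence of PE254-GFP-FLuc C. elegans imaged by laser cytometry over 7 days. Ten L1 worms per well grow at 21 °C on TOP10 E. coli capsules with titrated compound; levamisole marks toxicity.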

[12] = Viability counterscreen for antagonist of constitutive androstane receptor (CAR) against the NCATS DSHEA and TCM libraries (AID 1794837);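 note: compound exposure lasted 24 h before viability reading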
How it was run: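 HepG2-CYP2B6-hCAR cells (2,500/well) were allowed to attach for 5 h, then exposed to compounds with 48 uM CITCO for 24 h at 37C. Viability was read by CellTiter-Fluor fluorescence after 1 h.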

[13] = Viability counterscreen for agonist of constitutive androstane receptor (CAR) against the NCATS DSHEA and TCM libraries (AID 1794838);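 note: HepG2 cells with CYP2B6 reporter and hCAR plus 0.75 µM PK11195 antagonist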
How it was run: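 HepG2-CYP2B6-hCAR cells (2,500/well) attached 5 h, then got compounds plus 0.75 uM PK11195 final. After 24 h at 37C, viability read by CellTiter-Fluor fluorescence (Ex/Em 405/540 nm).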

[14] = HepG2 viability counterscreen (readout 2: ATP content) against the NCATS DSHEA and TCM libraries (AID 1794840);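 note: HepG2 cells exposed to substances for about 24 h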
How it was run: (§1)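 HepG2 cells (1,000 cells/well) attached ~4 h, then treated ~24 h at 37C with substances. Protease activity read by GF-AFC (25 uM final, 30 min, Ex/Em 380/510 nm); ATP content then by CellTiter-Glo luminescence.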

[15] = HepG2 viability counterscreen (readout 1: protease activity) against the NCATS DSHEA and TCM libraries (AID 1794841);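 note: cells exposed to compounds for about 24 h before the protease read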
How it was run: as §1

Chain of Phospholipid hydroperoxide glutathione peroxidase GPX4 (Homo sapiens) (P36969 whole entry, looked up): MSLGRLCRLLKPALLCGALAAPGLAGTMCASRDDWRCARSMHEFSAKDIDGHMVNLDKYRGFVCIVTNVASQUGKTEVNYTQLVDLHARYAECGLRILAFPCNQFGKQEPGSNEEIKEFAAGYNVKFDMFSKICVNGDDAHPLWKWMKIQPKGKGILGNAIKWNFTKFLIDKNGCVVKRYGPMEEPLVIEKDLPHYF
Chain of Glutathione peroxidase 1 (Homo sapiens) (P07203 whole entry, looked up): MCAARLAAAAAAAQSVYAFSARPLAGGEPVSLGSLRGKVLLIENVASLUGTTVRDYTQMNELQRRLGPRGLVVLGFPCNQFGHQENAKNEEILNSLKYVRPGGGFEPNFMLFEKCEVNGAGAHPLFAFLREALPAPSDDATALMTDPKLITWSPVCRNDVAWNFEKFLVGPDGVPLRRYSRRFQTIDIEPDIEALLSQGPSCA
Chain of Metallo-beta-lactamase type 2 (Klebsiella pneumoniae) (C7C422 whole entry, looked up): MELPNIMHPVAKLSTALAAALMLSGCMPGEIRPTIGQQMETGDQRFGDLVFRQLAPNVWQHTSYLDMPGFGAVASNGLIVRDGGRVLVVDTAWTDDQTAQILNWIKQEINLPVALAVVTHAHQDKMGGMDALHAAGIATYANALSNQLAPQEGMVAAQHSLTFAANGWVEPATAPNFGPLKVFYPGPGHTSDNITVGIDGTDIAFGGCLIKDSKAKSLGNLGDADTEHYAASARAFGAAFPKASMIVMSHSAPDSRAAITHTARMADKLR
Chain of Phenylethanolamine N-methyltransferase (Homo sapiens) (P11086 whole entry, looked up): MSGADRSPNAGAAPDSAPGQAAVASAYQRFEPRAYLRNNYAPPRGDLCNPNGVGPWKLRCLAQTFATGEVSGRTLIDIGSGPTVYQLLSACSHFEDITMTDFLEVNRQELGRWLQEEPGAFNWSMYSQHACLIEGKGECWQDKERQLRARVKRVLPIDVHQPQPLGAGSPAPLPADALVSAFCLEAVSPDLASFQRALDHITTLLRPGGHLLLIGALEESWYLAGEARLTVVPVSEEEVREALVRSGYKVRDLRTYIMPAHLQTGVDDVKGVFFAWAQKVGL
Chain of Catechol O-methyltransferase (Homo sapiens) (P21964 whole entry, looked up): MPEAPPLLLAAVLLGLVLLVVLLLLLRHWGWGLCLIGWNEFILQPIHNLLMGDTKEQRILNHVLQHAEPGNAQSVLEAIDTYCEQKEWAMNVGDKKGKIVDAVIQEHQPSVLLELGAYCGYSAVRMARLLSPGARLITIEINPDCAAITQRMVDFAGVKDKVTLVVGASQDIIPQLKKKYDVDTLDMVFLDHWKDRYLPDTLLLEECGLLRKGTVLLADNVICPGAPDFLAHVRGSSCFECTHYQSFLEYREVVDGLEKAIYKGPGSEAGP
Chain of Nicotinamide N-methyltransferase (Homo sapiens) (P40261 whole entry, looked up): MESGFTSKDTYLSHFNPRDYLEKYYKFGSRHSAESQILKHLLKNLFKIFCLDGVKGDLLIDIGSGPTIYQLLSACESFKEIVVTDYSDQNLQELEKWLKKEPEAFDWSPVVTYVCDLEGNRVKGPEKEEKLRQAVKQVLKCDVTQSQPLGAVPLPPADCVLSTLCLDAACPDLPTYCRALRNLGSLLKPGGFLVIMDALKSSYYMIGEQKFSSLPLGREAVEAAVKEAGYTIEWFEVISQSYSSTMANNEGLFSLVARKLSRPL

COc1cc2nc(N3CCCN(C)CC3)nc(NC3CCN(Cc4ccccc4)CC3)c2cc1OC
Potency [1]: 4.17 µM (active)
Potency [2]: 2.63 µM (active)
outcome [3]: inactive
Potency [4]: inactive

CC(C)Cn1cnc2c(N)nc3ccccc3c21
Potency [1]: inactive
Potency [2]: inactive
Potency [5]: inactive
Potency [4]: inactive
Potency [6]: inactive

O=NN(CCCl)C(=O)NC1CCCCC1
Potency [1]: inactive
Potency [2]: inactive
Potency [4]: inactive
Potency [6]: inactive

NC1(c2ccc(-c3nc4ccn5c(=O)[nH]nc5c4cc3-c3ccccc3)cc2)CCC1
Potency [1]: 21.1 nM (active) and 64.9 nM (active) and 166 nM (active)
Potency [2]: 21.1 nM (active) and 81.7 nM (active) and 332 nM (active)
activity [7]: -9.12%
activity change, negative = inhibition [8]: -8.7%
activity [9]: -25.8%
activity [10]: -8.08%
Potency [4]: inactive
Potency [6]: inactive

CCOC(=O)c1ccc(OC(=O)CCCCCN=C(N)N)cc1
Potency [1]: inactive
Potency [2]: 23.5 µM (active)
Potency [5]: inactive
Potency [6]: inactive

CC(=O)[C@H]1CC[C@H]2[C@@H]3CC=C4C[C@@H](O)CC[C@]4(C)[C@H]3CC[C@]12C
Potency [1]: inactive
Potency [2]: inactive
Potency [4]: inactive
Potency [6]: inactive

CC(=O)Oc1ccccc1C(=O)Nc1ncc([N+](=O)[O-])s1
Potency [1]: inactive
Potency [2]: inactive
Potency [5]: inactive
Potency [4]: inactive
Potency [6]: inactive

Cc1ncc([N+](=O)[O-])n1CCO
Potency [1]: inactive
Potency [2]: inactive
Potency [4]: inactive
Potency [6]: inactive

Cc1ccc(S(=O)(=O)N[C@@H](Cc2ccccc2)C(=O)CCl)cc1
Potency [1]: 13.2 µM (active)
Potency [2]: 11.8 µM (active)
outcome [3]: inactive
Potency [4]: inactive
Potency [6]: inactive

Cc1oc(=O)oc1CN1CCN(c2cc3c(cc2F)c(=O)c(C(=O)O)c2n3C(C)S2)CC1 (stereo not given)
Potency [1]: inactive
Potency [2]: inactive
Potency [5]: inactive
Potency [6]: inactive

COc1ccccc1OCC(O)COC(N)=O (stereo not given)
Potency [1]: inactive
Potency [2]: inactive
Potency [5]: inactive
outcome [11]: inactive
Potency [4]: inactive
Potency [6]: inactive

COc1ccc2cc3[n+](cc2c1OC)CCc1cc2c(cc1-3)OCO2
Potency [1]: 11.9 µM (active) and 5.9 µM (active)
Potency [2]: 11.9 µM (active) and 3.32 µM (active)
outcome [12]: inactive
outcome [13]: inactive
outcome [14]: inactive
outcome [15]: inactive
Potency [4]: inactive
Potency [6]: inactive

C[C@]12C=CC(=O)C=C1CC[C@@H]1[C@@H]2C(=O)C[C@@]2(C)[C@H]1CC[C@]2(O)C(=O)CO
Potency [1]: inactive
Potency [2]: inactive
Potency [4]: inactive
Potency [6]: inactive

C[C@@H]1CN(c2c(F)c(N)c3c(=O)c(C(=O)O)cn(C4CC4)c3c2F)C[C@H](C)N1
Potency [1]: inactive
Potency [2]: inactive
Potency [6]: inactive

Nc1nc(N)nc(-c2cc(Cl)ccc2Cl)n1
Potency [1]: inactive
Potency [2]: inactive
Potency [4]: inactive
Potency [6]: inactive

CCCCOc1ccc(CC(=O)NO)cc1
Potency [1]: inactive and 16.6 µM (active)
Potency [2]: inactive and 16.6 µM (active)
Potency [4]: inactive
Potency [6]: inactive

CCn1cc(C(=O)O)c(=O)c2cc(F)c(N3CCNCC3)nc21
Potency [1]: inactive
Potency [2]: inactive
Potency [6]: inactive

COC(=O)Nc1nc2ccc(Sc3ccccc3)cc2[nH]1
Potency [1]: 266 nM (active) and 417 nM (active)
Potency [2]: 266 nM (active) and 372 nM (active)
Potency [4]: inactive
Potency [6]: inactive

O=C(O)CSCC(=O)NC1CCSC1=O (stereo not given)
Potency [1]: inactive
Potency [2]: inactive
Potency [6]: inactive

CCc1c2c(nc3ccc(OC(=O)N4CCC(N5CCCCC5)CC4)cc13)-c1cc3c(c(=O)n1C2)COC(=O)[C@]3(O)CC
Potency [1]: 750 nM (active) and 235 nM (active)
Potency [2]: 596 nM (active) and 118 nM (active)
Potency [4]: 20.2 µM (active) and 2.05 µM (active)
Potency [6]: 12.6 µM (active)

CNC1CCCN(c2c(F)cc3c(=O)c(C(=O)O)cn(C4CC4)c3c2OC)C1 (stereo not given)
Potency [1]: inactive
Potency [2]: inactive
Potency [4]: inactive
Potency [6]: inactive

CC[C@H](NC(C)C)[C@H](O)c1ccc(O)c2[nH]c(=O)ccc12
Potency [1]: inactive
Potency [2]: inactive
Potency [6]: inactive

O=C(O)c1cc(=O)[nH]c(=O)[nH]1
Potency [1]: inactive
Potency [2]: inactive
Potency [4]: inactive
Potency [6]: inactive

O=S(=O)(O)CCS
Potency [1]: inactive
Potency [2]: inactive
Potency [6]: inactive

COc1ccc(-c2ccc3cc(C(=O)O)ccc3c2)cc1C12CC3CC(CC(C3)C1)C2
Potency [1]: inactive
Potency [2]: inactive
Potency [6]: inactive

C[C@@H]1C[C@H]2[C@@H]3CCC4=CC(=O)C=C[C@]4(C)[C@@]3(Cl)[C@@H](O)C[C@]2(C)[C@@]1(OC(=O)c1ccco1)C(=O)CCl
Potency [1]: 23.7 µM (active)
Potency [2]: inactive and 1.2 nM (active)
Potency [4]: inactive
Potency [6]: inactive

COc1cc([C@@H]2c3cc4c(cc3[C@H](O)[C@H]3COC(=O)[C@H]23)OCO4)cc(OC)c1OC
Potency [1]: 7.5 nM (active) and 37.2 nM (active)
Potency [2]: 6 nM (active) and 29.5 nM (active)
Potency [4]: inactive
Potency [6]: inactive

CC(C)OC(=O)C(C(=O)OC(C)C)=C1SC=CS1
Potency [1]: inactive
Potency [2]: inactive
Potency [6]: inactive

CN(C)c1ccc(C(=C2C=CC(=[N+](C)C)C=C2)c2ccc(N(C)C)cc2)cc1
Potency [1]: 33.5 nM (active) and 296 nM (active)
Potency [2]: 42.2 nM (active) and 263 nM (active)
Potency [4]: inactive
Potency [6]: inactive

O=C(O)c1ccc(-n2nc(-c3ccccc3O)nc2-c2ccccc2O)cc1
Potency [1]: 6.68 µM (active) and 4.17 µM (active)
Potency [2]: 5.31 µM (active) and 4.17 µM (active)
Potency [4]: inactive
Potency [6]: inactive

COc1cc(NCc2ccc3nc(N)nc(N)c3c2C)cc(OC)c1OC
Potency [1]: 13.3 nM (active) and 1.05 µM (active)
Potency [2]: 15 nM (active) and 1.18 µM (active)
Potency [4]: inactive
Potency [6]: inactive
